From PubChem BioAssay AID504467 (National Center for Advancing Translational Sciences (NCATS), 2011)
The whole screen tested about 330,000 compounds, of which about 7,700 (2.3%) were called active. Inconclusive results (about 26%) are left out. Calls come from the whole dose curve; as a rule, active = well fitted inhibition curve with a large enough effect; inconclusive = small, poorly fitted or top-dose-only effect, or effect the other way; inactive = flat fitted curve, though single readings scatter. The list comes from a sample in which actives are over-represented; it also holds similar structures and randomly drawn compounds. Where a call stands in place of a potency, no number is given.

Assay: qHTS screen for small molecules that inhibit ELG1-dependent DNA repair in human embryonic kidney (HEK293T) cells expressing luciferase-tagged ELG1; note: nearly all actives have a fitted effect of over 55% in size
Conditions: HEK293T ELG1-luciferase reporter, luminescence, 16 h, DNA damage induced by 5-fluorouridine; series mostly up to 46.1 µM
How it was run: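 Luminescence from the luciferase reporter, measured 30 min after ONE-Glo reagent at room temperature, was the read-out. Beforehand, 2,000 cells per well were exposed for 16 hr at 37 °C to 5-fluorouridine together with compound or vehicle.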
Potency is the fitted concentration of half-maximal effect.

| SMILES | Potency |
| --- | --- |
| CCOC(=O)CSc1nc(N2CCOCC2)c2c(c1C#N)CC(C(C)C)OC2 (centres undefined) | inactive |
| CCCc1cc(=O)oc2cc(OCC(=O)Nc3ccc(CN4CCOCC4)cc3)c(Cl)cc12 | inactive |
| COCCn1cnc2c1c(=O)n(Cc1ccc(Br)cc1)c(=O)n2Cc1ccccc1 | inactive |
| COc1ccc(NC(=O)C2CCN(S(=O)(=O)c3ccc4[nH]c(=O)oc4c3)CC2)c(OC)c1 | inactive |
| CN(Cc1nc2ccccc2s1)C(=O)c1ccc(F)cc1 | inactive |
| O=C(CSc1nc2[nH]ncc2c(=O)n1-c1ccccc1)N1CCCc2ccccc21 | inactive |
| COC(=O)c1ccc(CN2CCCC(C(=O)Nc3cccc(-n4cnnn4)c3)C2)cc1 (centres undefined) | 16.4 µM (active) |
| Cc1ccc(NC(=O)COc2coc(CN3CCc4ccccc4C3)cc2=O)cc1Cl | inactive |
| Cc1cc2oc(=O)cc(CN3CCN(S(=O)(=O)c4cccs4)CC3)c2cc1C(C)C | 2.31 µM (active) |
| COc1ccc(S(=O)(=O)N2CCN(C)CC2)c(C)c1 | inactive |
| CN=C(Nc1cccc(S(=O)(=O)N2CCOCC2)c1)c1ccccc1 | inactive |
| COc1ccc2c(CN3CCN(S(=O)(=O)c4cccs4)CC3)cc(=O)oc2c1 | 23.1 µM (active) |
| CC1C(=O)C(C)C(c2ccc(O)cc2)NC1c1ccc(O)cc1 (centres undefined) | inactive |
| CCN(CC)c1ccc(NC(=O)CN2CCN(c3ccccn3)CC2)cc1 | inactive |
| COc1ccc(-c2nn(C)c(=O)c3ccccc23)cc1CNC(=O)C1CCCCC1 | 20.6 µM (active) |
| CCCCCCC(=O)Nc1nc(C)c(-c2csc(Nc3cc(Cl)ccc3OC)n2)s1 | inactive |
| COc1ccc2c(c1OC)C(=O)OC2c1c(O)nc(SC)n(-c2ccccc2)c1=O (centres undefined) | inactive |
| O=C(Nc1cccc(C(=O)NC2CC2)c1)c1ccc(F)c(S(=O)(=O)N2CCOCC2)c1 | inactive |
| COc1ccc(CCNC(=O)COC(=O)c2cc(=O)c3ccccc3o2)cc1 | inactive |
| COc1ccc2nc3n(c(=O)c2c1)-c1cc(C)ccc1C(=O)NC3Cc1ccc(O)cc1 (centres undefined) | inactive |
| CCN(CC)C(=O)c1sc(NC(=O)c2ccco2)c(C#N)c1C | inactive |
| C=CCn1c(SCc2cc(C(=O)OC)c(C)o2)nnc1-c1ccncc1 | inactive |

| SMILES | Potency |
| --- | --- |
| Cn1nccc1CNC(=O)c1ccnn1C | inactive |
| CN(c1ccccc1)S(=O)(=O)c1ccc(Cl)c(C(=O)NCCc2c[nH]c3ccccc23)c1 | 18.4 µM (active) |
| COc1cc(OC)nc(S(C)(=O)=O)n1 | inactive |
| Cc1nnnn1/C(=C\c1ccccc1)C(=O)OCC(=O)N1CC2(C)CC1CC(C)(C)C2 (centres undefined) | 20.6 µM (active) |
| CCCc1cc(=O)[nH]c(SCC(=O)Nc2sc3c(c2C#N)CCCC3)n1 | inactive |
| O=C(NCC1(N2CCCCC2)CCCCC1)c1ccc(NS(=O)(=O)c2ccc(F)cc2)cc1 | inactive |
| COc1cccc(OC)c1C(=O)OCC(=O)/C(C#N)=C(\C)N | inactive |
| CCC(C)(C)n1nnnc1C(c1cccs1)N1CCN(c2nc3ccccc3s2)CC1 (centres undefined) | 20.6 µM (active) |
| O=C(NCCCN1CCOCC1)c1cn(-c2ccccc2)nc1-c1ccc(F)cc1 | inactive |
| O=C(COC(=O)c1c2c(nc3ccccc13)/C(=C\c1cccs1)CCC2)Nc1ccccc1Cl | 16.4 µM (active) |
| CCN(C(=O)COC(=O)Cc1c(F)cccc1Cl)c1c(N)n(Cc2ccccc2)c(=O)[nH]c1=O | inactive |
| O=C(COC(=O)c1cccc(Cl)c1)NC(=O)NCc1ccccc1 | inactive |
| C[C@H]1COC(=O)[C@H](CC(=O)OC(C)(C)C)C/C=C\C[C@@H](CC(=O)N[C@H](CO)Cc2ccccc2)C(=O)N1 | inactive |
| COc1ccc(CN(C(=O)CSc2nnc(-c3ccc(OC)c(OC)c3)o2)c2ccc(F)cc2)cc1 | 16.4 µM (active) |
| COc1ccc(Cl)cc1NC(=O)CN(C)CC(=O)Nc1ccc2c(c1)OCO2 | inactive |
| COc1cccc(NC(=O)c2cc(S(=O)(=O)N3CCc4ccccc43)cn2C)c1 | inactive |
| O=C(NCc1ccc(Cl)cc1)C1CCN(S(=O)(=O)c2cccs2)CC1 | inactive |
| COc1ccc(C(=O)COC(=O)CN2C(=O)C3CC=CCC3C2=O)c(OC)c1 (centres undefined) | inactive |
| Cc1ccc(OCC(=O)Nc2ccccc2C(=O)NC2CC2)cc1 | inactive |
| O=C(c1cccc(F)c1)N1CCN(c2ccc([N+](=O)[O-])c(N3CCCCC3)c2)CC1 | inactive |
| COc1ccc(CC(NC(C)=O)C(=O)NC2CCN(C(=O)c3ccc(OC)c(OC)c3)CC2)cc1OC (centres undefined) | inactive |
| CCc1ccc(NC(=O)CN2C(=O)COc3ccc(S(=O)(=O)N4CCCC4)cc32)cc1 | inactive |

| SMILES | Potency |
| --- | --- |
| CSCc1nnc(NC(=O)c2ccc(S(=O)(=O)N3CCCCC3C)cc2)o1 (centres undefined) | 20.6 µM (active) |
| COc1ccc(-n2cnnc2SCC(=O)Nc2cccc(S(N)(=O)=O)c2)cc1 | inactive |
| CCn1c(=O)c(=O)n(CC)c2cc(S(=O)(=O)N3CCc4ccccc43)ccc21 | inactive |
| CCOCCn1[nH]c2ccccc2c1=O | inactive |
| CCOC(=O)N1CCN(C(=O)Cn2cnc3ccccc3c2=O)CC1 | inactive |
| COc1ccc(CCN2CNc3c(c(=O)n(C)c(=O)n3C)C2)cc1OC | inactive |
| N#Cc1c(NC(=O)CSc2nc3ccccc3c(=O)n2Cc2ccco2)sc2c1CCCC2 | inactive |
| O=C(Nc1ccc(F)cc1)C1CCCN(S(=O)(=O)c2ccc(-n3cnnn3)cc2)C1 (centres undefined) | inactive |
| COc1cc(OC)cc(C(=O)NNC(=O)Cc2cccs2)c1 | inactive |
| CC(=O)NCCc1ccc(S(=O)(=O)Nc2ccc(C)c(S(=O)(=O)N3CCOCC3)c2)cc1 | inactive |
| CCOC(=O)c1c(C)[nH]c2c1-c1ccccc1C(=O)C2=O | 2.91 µM (active) |
| Cc1ccc(CNC(=O)Cn2cnc3c(NCc4ccccc4)ncnc32)o1 | inactive |
| Cc1ccc(S(=O)(=O)N2[C@@H](c3cccc(Cl)c3)C(C(=O)O)=CC[C@H]2c2ccc(Cl)c(Cl)c2)cc1 | inactive |
| COc1ccccc1CNS(=O)(=O)c1cc(C(=O)NCc2ccccn2)c(Cl)cc1Cl | inactive |
| Cc1cccc(N(Cc2ccccc2)C(=O)c2cc(S(=O)(=O)N3CCOCC3)ccc2F)c1 | inactive |
| CCOc1ccc(NC(=O)C2CCN(C(=O)N3CCOc4ccccc43)CC2)cc1 | inactive |
| CC(/C=C/c1ccccc1)=N\NC(=O)C1CC1(C)c1ccccc1 (centres undefined) | 23.1 µM (active) |
| COC(=O)c1c(NC(=O)c2ccccc2F)sc2c1C(C(=O)OC)CC2 (centres undefined) | inactive |
| COc1ccc(C)cc1NC(=O)CN1c2cccc3cccc(c23)S1(=O)=O | inactive |
| COc1ccc(C(=O)NC2CC(C)(C)Cc3c2cnn3-c2ccccc2C)o1 (centres undefined) | inactive |
